Assay outcomes (PubChem BioAssay)
Only some compounds are listed: those with a hit (about 13% of all), similar ones and a draw of the others.
Pf growth 48h = inhibits P. falciparum growth in the first generation, 48 h; P. falciparum luciferase growth in erythrocytes, 48 h; Potency, µM (series often up to 28.7 µM), without a hit: at the top dose activity change, negative = inhibition, actives largely listed as inhibitors; hit rate 5.9% among 310,000; also: potency is read from the fitted curve at half-maximal effect
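Luminescence readout; reporter = integrated firefly luciferase in P. falciparum. RBC culture at 2% hematocrit, 0.1% parasitemia final, 37 C/5% CO2; decreased signal taken as growth inhibition.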
Pf growth 96h = P. falciparum growth inhibition at 96 hour, primary screen for plastid delayed-death inhibitors | Potency, µM (top dose mostly 28.7 µM), inactives show at the highest dose activity change, negative = inhibition, actives largely listed as inhibitors | P. falciparum luciferase reporter growth, 96 h | hit rate 6.9% among 320,000; also: potency is read from the fitted curve at half-maximal effect
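P. falciparum expressing integrated firefly luciferase, in erythrocytes at 2% hematocrit, 0.05% parasitemia, incubated with compounds 96 h at 37 C, 5% CO2. Growth inhibition read as loss of luminescence; two-generation exposure targets delayed-death apicoplast inhibitors.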
HCMV antiviral = blocks human cytomegalovirus replication. HFF cells, HCMV-luciferase reporter, 72 h; stronger effect = lower value. activity change, negative = inhibition, % at 57.5 µM. hit rate 4.5% among 410,000. AID 1259415; in the data active = activity change below about -60%; inconclusive = no clear call, values can overlap the other calls; inactive = above about -39%
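Human foreskin fibroblasts infected with luciferase-reporter HCMV at MOI 1 PFU/cell, compounds at two doses. Luciferase measured 72 h post infection; normalized to buffer-only basal and Salinomycin (10uM) controls.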
HCV inh = blocks hepatitis C virus; Huh7.5.1 HCVcc-Cre infection, luciferase reporter, 44 h; Potency, µM (series often up to 41.8 µM), for the others: at the highest dose activity change, negative = inhibition, actives largely listed as inhibitors; hit rate 3.4% among 340,000; AID 651820; also: potency is read from the fitted curve at half-maximal effect
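Antiviral activity was scored by luciferase reporter output from cells infected with HCVcc-Cre (~0.5 moi) in presence of compound, 44 h infection period, cells seeded 1,000/well 4 h prior.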
* = called active by the depositor; ? = inconclusive; nt = not tested or not shown; + = active, no number. Unless noted, calls follow the shape of the dose curve; as a rule, active = well fitted inhibition curve with a large enough effect; inconclusive = small, poorly fitted or top-dose-only effect, or another doubt; inactive = no such curve, though single readings can be large or run the other way. % is scaled to controls: 0 for no effect and ±100 for the full control effect.

SMILES	Pf growth 48h	Pf growth 96h	HCMV antiviral	HCV inh
COc1ccc(/C=C/C(=O)Nc2sc3c(c2C(N)=O)CCC(C)C3)cc1OC (configuration not stated)	nt	nt	-20	nt
CC1Sc2ccc(S(=O)(=O)N3CCC(C(=O)N(C)Cc4ccco4)CC3)cc2NC1=O (configuration not stated)	12µM*	3%	-20	?
O=C(CSc1nnc2scc(-c3ccc(Cl)cc3)n12)Nc1ccc(F)cc1	nt	nt	-23	nt
COC(=O)CCCC1=CC2=C(c3ccccc3)C(=O)C(C)(OC(=O)C3CCCC3)C(=O)C2=CN1CC1CC1 (configuration not stated)	?	8.3µM*	-38	7%
COc1ccc(Nc2nc(OC)nc(N3CCN(c4ccc(OC)cc4)CC3)n2)cc1	9.3µM*	?	-37	-9%
Cc1cc(C(=O)c2ccccc2)cc(C)c1O	nt	nt	55	16%
COCC(C)n1c(C)cc(C(=O)COc2ccc(N(C)S(=O)(=O)c3ccc(NC(C)=O)cc3)cc2)c1C (configuration not stated)	4.7µM*	1.3µM*	-31	?
O=S(=O)(Nc1ccc(-c2cn3ccccc3n2)cc1)c1ccccc1	6%	62%	-4	7%
C=CCc1ccccc1OCC(O)CN1CCOCC1 (configuration not stated)	nt	nt	25	15%
COc1cc2c(cc1NC(=O)C(C)N1CCN(S(=O)(=O)c3ccc(C)c(C)c3)CC1)oc1ccccc12 (configuration not stated)	nt	3.3µM*	11	9%
COc1ccc(Nc2nc(N)nc(CSC(=S)N3CCCCC3C)n2)cc1 (configuration not stated)	-27%	?	-63*	?
COc1cccc(-c2nc(CS(=O)(=O)CC(=O)Nc3ccccc3Cl)c(C)o2)c1	8%	-24%	-24	13µM*
CCCCOc1ccc(C(=O)O)cc1	9%	nt	54	-1%
Cc1cc(Cl)c(OCCCNCc2ccccc2)c(Br)c1	?	?	20	25µM*
O=C(NCCO)C(=O)Nc1cc2c3c(c1)CC(=O)N3CCC2	60%	55%	+	9%
NC(=O)c1ccsc1NC(=O)c1nc(-c2ccccc2)n(-c2ccccc2)n1	7.4µM*	7.4µM*	-38	?
O=c1c(-c2ccccc2)nc2ccccc2n1C(CCc1ccccc1)c1nc2ccccc2[nH]1 (configuration not stated)	nt	nt	-67*	nt
COC(=O)c1c(NC(=O)CSc2ncnc3[nH]ncc23)sc2c1CCC2	8%	-21%	-81*	6%
COc1ccc(CN(Cc2cc3cc(OC)c(OC)cc3[nH]c2=O)C(=O)NC2CCCCC2)cc1	nt	1.7µM*	9	-6%
COc1ccc(-n2nc3cc(C)c(NC(=O)c4ccc(-c5ccc(Br)cc5)o4)cc3n2)cc1	nt	nt	61	nt
Cc1ccc(NC(=O)c2ccc(F)cc2F)cc1	nt	nt	58	1%
Cc1ccc(C(=O)NCc2ccc(N(C)C)cc2)cc1NC(=O)c1nsc2ccccc12	nt	nt	33	nt
CCOC(=O)c1sc(NC(=O)Nc2ccccc2Cl)cc1C	-45%	-75%	-74*	?
COc1ccc(NC(=O)c2c(NC(=O)CNCC(C)C)sc3c2CCC3)c(OC)c1	9.3µM*	-4%	-4	10µM*
Cc1ccc(C)c(CSc2nnc(C)n3c2cc2sccc23)c1	nt	nt	-19	nt
SMILES	Pf growth 48h	Pf growth 96h	HCMV antiviral	HCV inh
CCc1ccc(NCc2cc3cc4c(cc3n(CC(=O)Nc3ccccc3OC)c2=O)OCCO4)cc1	nt	nt	30	nt
CCOC(=O)C1CCCN(C(=O)c2ccc(S(=O)(=O)NCc3ccco3)cc2)C1 (configuration not stated)	?	12µM*	-16	6%
O=C(Nc1cccc([N+](=O)[O-])c1)c1ccc2nsnc2c1	4%	13µM*	17	?
CC(C)OC(=O)c1c(NC(=O)C2c3ccccc3Oc3ccccc32)sc2c1CCCC2	nt	nt	-8	nt
Nc1nnnn1/N=C/C(Br)=C/c1ccccc1	?	-9%	9	10µM*
CCCCCc1c(O)nc(SCC(=O)NCC2CCCO2)[nH]c1=O (configuration not stated)	4%	0.47µM*	-20	-11%
CCOc1ccc2ncc(S(=O)(=O)c3ccccc3)c(N3CCN(c4ccccc4)CC3)c2c1	nt	nt	19	7%
O=C(CCCn1c(=O)c2sccc2n(Cc2cccc(Cl)c2)c1=O)NCc1ccc2c(c1)OCO2	nt	nt	2	nt
Cc1ccc(-c2nnn(CC(=O)N(Cc3ccc(F)cc3)C(C(=O)NC3CCCC3)c3ccncc3)n2)o1 (configuration not stated)	?	-29%	33	?
Cc1noc(C)c1CSCC(=O)Nc1nc(-c2ccc(F)c(F)c2)cs1	10µM*	?	-39	13µM*
CN(C)C(=O)c1ccc(Nc2cc3c(cn2)cc(-c2cccnc2)n3Cc2ccccc2)cc1	nt	nt	-13	nt
CCOc1ccc(/C=N/NC(=O)c2cc3c(OC)cc(OC)c(OC)c3[nH]2)cc1	?	?	-3	11µM*
Cn1cc(S(=O)(=O)N2CCCCCC2)cc1C(=O)Nc1ccccc1F	nt	nt	-6	nt
CCCCc1c(-c2ccccc2OC)ncn1CCc1ccccc1	nt	nt	-33	nt
COc1ccc(/C=C/C(=O)O)cc1S(=O)(=O)N1CCCCC1	8%	16%	8	14%
Cc1n(CC(=O)c2ccc(F)cc2)c2ccccc2[n+]1C	3.7µM*	?	-12	7%
COc1cccc(CNC(=O)c2nn(-c3ccccc3Cl)nc2CO)c1	nt	nt	11	nt
CCCN(CCC)CCCNC(=O)c1cc2c(=O)n(C)c3ccccc3c2s1	nt	nt	0	nt
Cc1ccc(Nc2nc(NCc3ccco3)c3ccccc3n2)cc1	-21%	-24%	-82*	3.5µM*
CC1CCc2nn(CC(=O)Nc3ccc(F)cc3F)cc2C1 (configuration not stated)	12%	2.9µM*	-17	18%
CCOC(=O)C1=C(c2ccccc2)O/C(=C(\C(=O)OC)C(F)(F)F)S1	nt	9.3µM*	-3	-17%
CCCCCCNC(=O)c1cn(CC)c2cc(N3CCN(C)CC3)c(F)cc2c1=O	4.7µM*	2.6µM*	2	10µM*
Cc1ccc(NC(=S)NCc2ccc(Cl)cc2)c(OC(F)F)c1	?	4.1µM*	-10	-18%
C#CCOCCOCCOCCNc1nc(N2CCN(C(=O)[C@H]([C@@H](C)O)n3cc(CCCCN)nn3)CC2)nc(N2CCN(C(=O)[C@H](CCCCN)n3cc(CCCC)nn3)CC2)n1	?	57%	-3	-6%
C=CCc1ccccc1OCCNCCCOC	0%	83%	-2	13%
O=C(N/N=C\c1ccc([N+](=O)[O-])o1)c1cncc(Br)c1	?	?	-83*	22µM*
CC(=O)Nc1ccc(NC(=O)c2c(C)noc2C)cc1	4.7µM*	?	23	16%
CC1CCC(NC(=O)c2ccc(CS(=O)(=O)c3c(Cl)cccc3Cl)o2)CC1 (configuration not stated)	nt	nt	-14	nt
